PubChem BioAssay (NCATS)
Results filed as inconclusive are left out. Where a call stands in place of a potency, no number is given. Activity calls are given as the source filed them. The call rests on the fitted dose curve; in most records, active means well fitted inhibition curve with a large enough effect; inconclusive means small, poorly fitted or top-dose-only effect; inactive means flat fitted curve, though single readings scatter.

target: Ubiquitin carboxyl-terminal hydrolase 1 (Homo sapiens) (UniProt O94782); assay: Inhibitors of USP1/UAF1: Pilot qHTS (AID 504865); settings: purified USP1/UAF1, Ub-rhodamine cleavage fluorescence; series mostly up to 54.9 µM; further: nearly all actives have a fitted effect of over 35% in size
Excerpt: Deubiquitinating enzymes (DUBs) are a class of enzymes that can cleave isopeptide bond formed between the C-terminal carboxylate of ubiquitin and a lysine side-chain amino group on the target protein. Among them, ubiquitin specific proteases (USPs) constitute the largest DUB family. Human USPs are emerging as promising targets for pharmacological intervention because of their connection to a number of human diseases, including prostate, colon and breast cancer (1, 2), pediatric acute lymphoblastic leukemia (3), and familial cylindromatosis (4). The advantage of inhibiting USPs lies in the potential specificity of therapeutic intervention that can lead to better efficacy and reduce nonspecific side effects.
In a collaboration between the University of Delaware and the NIH Chemical Genomics Center, a high-throughput screen assay was developed to screen for USP1/UAF1 inhibitors. This miniaturized assay has a fluorescent read-out and is used to screen the NIH Molecular Libraries Small Molecule Repository (MLSMR) in order to identify a small molecule that inhibits USP1.
NIH Chemical Genomics Center [NCGC]
NIH Molecular Libraries Probe Centers Network [MLPCN]
Assay Submitter (PI): Zhihao Zhuang, University of Delaware
1. Priolo, C., et al. (2006) The isopeptidase USP2a protects human prostate cancer from apoptosis. Cancer Res 66, 8625-8632
2. Popov, N., et al. (2007) The ubiquitin-specific protease USP28 is required for MYC stability. Nat Cell Biol 9, 765-774
3. De Pitta, C., et al. (2005) A leukemia-enriched cDNA microarray platform identifies new transcripts with relevance to the biology of pediatric acute lymphoblastic leukemia. Haematologica 90, 890-898
4. Kovalenko, A., et al. (2003) The tumour suppressor CYLD negatively regulates NF-kappaB signalling by deubiquitination. Nature 424, 801-805
3 microliters of reagents (buffer in columns 3 and 4 as negative control and 1nM USP1/UAF1 complex in columns 1, 2, and 5-48) are dispensed into Greiner black solid bottom 1536-well assay plates. Compounds are then transferred via Kalypsys pin tool equipped with 1536-pin array (10nl slotted pins, V&P Scientific, San Diego, CA). Following an incubation step of 15 min at room temperature, 1ul of Ub-Rho substrate (150nM final concentration) is added to initiate the reaction. The plates are immediately centrifuged at 1000 rpm for 15 seconds, and subsequently transferred to a ViewLux high-throughput CCD imager (PerkinElmer) wherein kinetic measurements of fluorescence are acquired using 480 nm excitation/540 nm emission filter set (6 reads every 60 seconds, see Table 1). All reagents are diluted in an assay buffer consisting of 50mM HEPES (pH 7.8), 0.5mM EDTA, 0.1 mg/ml BSA, 1mM TCEP, and 0.01% Tween-20.
Potency means the concentration at half of the fitted maximal effect.

Ubiquitin carboxyl-terminal hydrolase 1 (Homo sapiens), sequence (O94782 whole entry, looked up): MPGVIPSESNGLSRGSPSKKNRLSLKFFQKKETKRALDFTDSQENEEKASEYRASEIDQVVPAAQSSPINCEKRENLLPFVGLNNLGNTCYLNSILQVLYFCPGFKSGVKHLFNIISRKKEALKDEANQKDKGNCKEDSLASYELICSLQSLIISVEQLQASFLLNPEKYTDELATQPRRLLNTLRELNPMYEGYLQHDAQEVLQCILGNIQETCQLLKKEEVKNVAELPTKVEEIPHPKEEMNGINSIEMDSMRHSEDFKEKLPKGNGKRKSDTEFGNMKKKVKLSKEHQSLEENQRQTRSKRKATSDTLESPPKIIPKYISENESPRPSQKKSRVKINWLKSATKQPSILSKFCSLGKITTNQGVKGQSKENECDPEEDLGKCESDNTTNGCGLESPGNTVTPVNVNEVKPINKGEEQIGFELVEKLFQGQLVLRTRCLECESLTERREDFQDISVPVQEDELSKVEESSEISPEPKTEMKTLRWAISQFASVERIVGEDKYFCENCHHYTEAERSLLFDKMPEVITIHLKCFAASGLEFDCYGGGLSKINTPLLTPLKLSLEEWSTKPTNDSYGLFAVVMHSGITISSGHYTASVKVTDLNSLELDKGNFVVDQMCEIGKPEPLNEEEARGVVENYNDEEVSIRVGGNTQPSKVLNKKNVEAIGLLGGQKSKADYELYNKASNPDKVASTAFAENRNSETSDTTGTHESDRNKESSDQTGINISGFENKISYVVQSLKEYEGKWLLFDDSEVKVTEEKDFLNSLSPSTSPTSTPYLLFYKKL

| Structure (SMILES) | Potency |
| --- | --- |
| CNc1ccnc(-c2ccccc2C)n1 | inactive |
| COc1ccc(CNc2ccnc(-c3cccc(NS(C)(=O)=O)c3)n2)c(OC)c1 | inactive |
| CC1(C)O[C@@H]2C[C@H]3[C@H]4C[C@H](F)C5=CC(=O)C=C[C@@]5(C)[C@@H]4[C@H](O)C[C@]3(C)[C@]2(C(=O)CO)O1 | inactive |
| CCNc1ncc2nc(-c3ccccc3)c(=O)n(C)c2n1 | inactive |
| Cn1cc(-c2nc3cnc(N4CCOCC4)nc3n(CCC#N)c2=O)c2ccccc21 | inactive |
| NS(=O)(=O)c1cc([C@@]2(O)NC(=O)c3ccccc32)ccc1Cl | inactive |
| COc1cccc(Cn2c(=O)c(-c3cccs3)nc3cnc(OC)nc32)c1 | inactive |
| N#Cc1ccccc1-c1ccc2ncnc(NC3CC3)c2c1 | inactive |
| CCNc1ncc2nc(-c3cn(C)c4ccccc34)c(=O)n(C[C@H]3CCCO3)c2n1 | inactive |
| Cc1ccccc1-c1ccc2ncnc(N3CCNCC3)c2c1 | inactive |
| COc1ccc(C[C@@H]2c3cc(OC)c(OC)cc3CC[N@+]2(C)CCC(=O)OCCCCCOC(=O)CC[N@@+]2(C)CCc3cc(OC)c(OC)cc3[C@H]2Cc2ccc(OC)c(OC)c2)cc1OC | inactive |
| COc1ccc(-c2nc3cnc(N(C)C)nc3n(Cc3ccc(F)cc3)c2=O)cc1 | inactive |
| O=c1c(-c2ccc(F)cc2)nc2cnc(N3CCNCC3)nc2n1Cc1cccs1 | inactive |
| C[C@H]1NC(=O)NC1=O | inactive |
| COc1ccc(Nc2ncc3nc(-c4cccs4)c(=O)n(Cc4cccc(OC)c4)c3n2)cc1 | inactive |
| CN(C)c1ncc2nc(-c3ccc(Cl)cc3)c(=O)n(-c3ccccc3)c2n1 | inactive |
| COc1ccccc1-c1cc(N(C)Cc2ccco2)ncn1 | inactive |
| COc1ccc(-c2nc3cnc(OCc4ccccc4)nc3n(CCC#N)c2=O)cc1 | inactive |
| O=C(C1CCCCC1)N1CC(=O)N2CCc3ccccc3[C@@H]2C1 | inactive |
| CN(C)C(=O)c1ccc(-c2cncnc2-n2ccnc2)cc1 | inactive |

| Structure (SMILES) | Potency |
| --- | --- |
| COc1cccc(-c2cc(NCc3ccccc3OC)ncn2)c1 | inactive |
| Cc1ccccc1-c1ccc2ncnc(N3CCN(C)CC3)c2c1 | inactive |
| COc1ccccc1CNc1ccnc(-c2cccc(C#N)c2)n1 | inactive |
| N#Cc1cccc(-c2nc(Nc3ccccc3)c3ccccc3n2)c1 | inactive |
| O=C(/C=C/c1ccc(O)c(O)c1)OC(Cc1ccc(O)c(O)c1)C(=O)O (stereo not given) | inactive |
| C[C@@H](CCc1ccccc1)NC[C@H](O)c1ccc(O)c(C(N)=O)c1 | inactive |
| N#Cc1cccc(-c2ccc3ncnc(NC4CCNCC4)c3c2)c1 | inactive |
| CCNc1ncc2nc(-c3cc(F)cc(F)c3)c(=O)n(CCOC)c2n1 | inactive |
| c1nc(NCCN2CCOCC2)c2cc(-c3ccoc3)ccc2n1 | inactive |
| CC1=C(C(=O)O)N2C(=O)[C@@H](NC(=O)[C@@H](N)c3ccccc3)[C@@H]2SC1 | inactive |
| CCNc1ncc2nc(-c3cccs3)c(=O)n(-c3ccccc3)c2n1 | inactive |
| COc1c2ccoc2nc2c(OC)c(OC[C@H](O)C(C)(C)O)ccc12 | inactive |
| Cc1cnc(CNc2ccnc(-c3cccc(C#N)c3)n2)cn1 | inactive |
| Cc1ccccc1-c1cncnc1N1CCN(C)CC1 | inactive |
| C=CC(C1=CC(=O)C(OC)=CC1=O)c1ccccc1 (stereo not given) | 56.2 µM (active) |
| CNc1ncnc2ccc(-c3ccc4c(c3)OCO4)cc12 | inactive |
| COc1ccc(-c2nc3cnc(N4CCOCC4)nc3n(CCc3ccccc3)c2=O)cc1 | inactive |
| CCNc1ncc2nc(C)c(=O)n(CCOC)c2n1 | inactive |
| COc1cccc(Cn2c(=O)c(-c3cc(F)cc(F)c3)nc3cnc(N4CCOCC4)nc32)c1 | inactive |
| CN(C)c1ccc(-c2cncnc2Nc2ccc(F)cc2)cc1 | inactive |
